The record followed here is ChEMBL document CHEMBL4513135, “CO-ADD screening of IQOG CSIS (Spain) compounds”.

One assay deals with Klebsiella pneumoniae. Particulars: Concentration 32 ug.mL-1, ASSAY_TEST Inhibition of Bacterial Growth, detection method Absorption (OD600), MEDIA CAMHB, plate type 384well, NBS, CORNING #3640, time 18 hr.
A further assay deals with Candida albicans. Particulars: 32 ug/mL.
In another assay the test system is Cryptococcus neoformans. The settings on record: Concentration 32 ug.mL-1, ASSAY_TEST Inhibition of Fungal Growth, detection method Resazurin, Absorption (OD600-OD570), plate type 384well, NBS, CORNING #3640. (The colour change of resazurin is a common sign of viable cells or microbes.)

Several values for one entry are separate records, joined by “and”; a condition that tells them apart may be missing. Identical values can stand only once. Potency and affinity values are given separately.

The term Inhibition denotes the drop in the measured response relative to a control, in per cent.

On to `COc1ccc(C2c3c(ccc4ccccc34)OC(=N)C2(Br)C#N)cc1OC` (stereo not drawn), for which the Inhibition in the assay on Klebsiella pneumoniae is 2.61%; in the assay on Candida albicans, 7.63%; in the assay with Cryptococcus neoformans, -66.17%.
For `CCOC(=O)C1=C(C)OC(N)=C(C#N)C1c1cccs1` (stereo not drawn), in that order: 7.75%, 0.39% and -27.56%.
The like results for `CC1CC(=O)Nc2c1c(Cl)nc1nc3c(c(N)c21)CCCC3` (stereo not drawn) were, in that order, 13.46%, 3.48% and -92.92%.
`C#CC[n+]1ccccc1N.[Br-]`: the Inhibition was -10.26% with Klebsiella pneumoniae, 1.82% in the assay with Candida albicans and -3.96% in the assay on Cryptococcus neoformans.
In the case of `COc1ccc2nc(Cl)c(C=O)cc2c1`, the Inhibition was -0.34% and -2.5% with Klebsiella pneumoniae (32 ug/mL); 7.25% and 8.8% in the assay with Candida albicans; -8.56% and -8.89% with Cryptococcus neoformans (32 ug/mL).
Consider `N#Cc1cc(C#N)c(N2CCC(Cc3ccccc3)CC2)nc1N`, for which the values for the Inhibition in the assay on Klebsiella pneumoniae, in the assay with Candida albicans and in the assay on Cryptococcus neoformans were -9.32%, 1.71% and -23.72%, respectively.
The like results for `CNCc1cc2cc(OCc3ccccc3)ccc2n1C.Cl` were, in that order, 14.91%, -0.02% and 0.75%.
The like results for `Cl.ClCCCN1CCCCC1` were, in that order, 13.52%, 1.17% and -10.65%.
For the compound `N#Cc1c(N)nc2[nH]nc(N)c2c1-c1ccccc1`, the Inhibition in the assay with Klebsiella pneumoniae is 17.63%; with Candida albicans, 0.49%; in the assay on Cryptococcus neoformans, -62.75%.
In the case of `N#Cc1c(Cl)nc(Sc2ccccc2)c(C#N)c1-c1ccccc1`, the figures for the Inhibition in the assay on Klebsiella pneumoniae, with Candida albicans and in the assay on Cryptococcus neoformans were -3.62%, 2.71% and -38.87%, respectively.
The like results for `C#CCNc1nc(NCCC2CCN(Cc3ccccc3)CC2)c(C#N)cc1C#N` were, in that order, -4.95%, 3.57% and -89.93%.
For `COc1nc2nc3c(c(N)c2cc1C#N)CCCC3.Cl`, in that order: 10.99%, 1.08% and -96.28%.
For `C#CCN1CCc2nc3nc(N4CCCC4)c(C#N)cc3c(N)c2C1`, in that order: 10.68%, 1.92% and -92.31%.
As for `N#Cc1cc(Br)cc(Br)c1N`, the Inhibition was -0.57% with Klebsiella pneumoniae, 4.77% with Candida albicans and -9.46% in the assay on Cryptococcus neoformans.
The like results for `ClCCC1CCN(Cc2ccccc2)CC1` were, in that order, 14.5%, 6.52% and -7.64%.
Take `Nc1c2c(nc3c1C(c1ccccc1)c1ccc4ccccc4c1O3)CCCC2` (stereo not drawn): the Inhibition in the assay with Klebsiella pneumoniae was determined as 7.96%; in the assay on Candida albicans, 0.57%; in the assay with Cryptococcus neoformans, 5.07%.
Regarding `C=C1CN(C)c2c(C#N)cc(C#N)c(=S)n21`, the Inhibition is 3.88% in the assay with Klebsiella pneumoniae, 4.91% with Candida albicans and -13.76% in the assay with Cryptococcus neoformans.
The like results for `COc1ccc(-c2cc(-c3cc4ccccc4nc3Cl)cc(=O)[nH]2)cc1` were, in that order, 10.14%, -0.7% and -53.36%.
The like results for `CCOC(=O)C1=C(C)NC(N)=C(C#N)C1c1ccc(OC)cc1` (stereo not drawn) were, in that order, 13.36%, 5.45% and -57.77%.
The like results for `CCC(CC)NNC(=O)c1c[nH]c2ccccc12.Cl` were, in that order, 14.64%, 1.1% and 4.78%.
As for `COc1ccc(C=C2N=C(c3ccccc3)SC2=O)cc1`, the Inhibition with Klebsiella pneumoniae is 19.45%; in the assay with Candida albicans it was 0.65%; with Cryptococcus neoformans it was -2.03%.
The like results for `COc1ccc(C=C2N=C(SC)N(C)C2=O)cc1` were, in that order, -13.67%, 0.01% and -7.91%.
For `CC(=O)Oc1ccc(C=C2N=C(c3ccccc3)OC2=O)cc1`, in that order: -12.75%, -0.21% and -12.33%.
The like results for `Cc1nn(-c2ccccc2)c2ncnc(NCc3ccccc3)c12` were, in that order, 6.27%, -0.21% and -3.05%.
Turning to `Cc1ccc(-c2c(C#N)c(N)nc3c2S(=O)(=O)OC3(C)C)cc1`, the Inhibition in the assay with Klebsiella pneumoniae is 10.18%; in the assay on Candida albicans, 1.92%; with Cryptococcus neoformans, -1.83%.
Consider `COc1ccc(-c2cc(-c3ccccc3)c(C#N)c(N)n2)cc1`, for which the Inhibition with Klebsiella pneumoniae was -4.32%; in the assay on Candida albicans, -5.4%; with Cryptococcus neoformans, -104.15%.
The like results for `COc1ccc2cc(C3C4=C(CC(C)(C)CC4=O)Oc4nc5c(c(N)c43)CCCCC5)c(Cl)nc2c1` (stereo not drawn) were, in that order, 4.86%, 23% and -4.18%.
For `Nc1c2c(nc3c1C(c1c(Cl)cccc1Cl)c1ccc4ccccc4c1O3)CCCC2` (stereo not drawn), in that order: 14.02%, -1.13% and -7.78%.
Turning to `CCOC(=O)C1=C(C)OC(N)=C(C#N)C1c1ccc(F)cc1` (stereo not drawn), the Inhibition was 13.44% with Klebsiella pneumoniae, 1.48% in the assay with Candida albicans and -57.32% in the assay on Cryptococcus neoformans.
The like results for `CCOC(=O)c1c(C)nc2nc3c(c(N)c2c1-c1ccc(Cl)cc1)CCCCC3` were, in that order, 1.2%, -0.36% and -57.83%.
The like results for `Cc1[nH]nc2c1C(c1ccc(O)c(O)c1)C(C#N)=C(N)O2` (stereo not drawn) were, in that order, 21.92%, 0.31% and 0.65%.
